Reference: PubChem BioAssay AID1159580 (chemical genetic matrix, 2015)
Out of some 5,500 compounds screened, about 2,000 (36%) were called active. About 18% were inconclusive and are not listed. Cut-off read from the data, not from the text of the source: active = normalized growth mostly below about 0.91 (no sharp cut-off); inconclusive = no clear call, values can overlap the other calls; inactive = mostly above about 0.92. Some of the results follow.

Assay: chemical genetic growth profiling, strain panel (AID 1159580);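 note: tested at 20 µM; growth read once vehicle control cultures reached saturation at 30 °C; 1 = growth at the plate median or of vehicle wells; lower values mean less growth of the strain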
Settings: growth OD

Measured: normalized growth

Cn1c(=O)[nH]c2nc[nH]c2c1=O
inactive: S. cerevisiae deletion strains, locus YAL021C, strain ccr4, hits give low values 0.98 | S. cerevisiae deletion strains, locus YAL026C, strain drs2, hits give low values 1.01 | S. cerevisiae deletion strains, locus YAL030W, strain snc1, hits give low values 1 | S. cerevisiae deletion strains, locus YBL061C, strain skt5, hits give low values 0.992 | S. cerevisiae deletion strains, locus YBR009C, strain hhf1, hits give low values 0.992 | S. cerevisiae deletion strains, locus YBR021W, strain FUR4, hits give low values 1.01 | S. cerevisiae deletion strains, locus YBR023C, strain chs3, hits give low values 0.993 | S. cerevisiae deletion strains, locus YBR171W, strain sec66, hits give low values 0.972 | S. cerevisiae deletion strains, locus YBR229C, strain ROT2, hits give low values 0.995 | S. cerevisiae deletion strains, locus YBR231C, strain swc5, hits give low values 0.989 | S. cerevisiae deletion strains, locus YBR279W, strain paf1, hits give low values 1 | S. cerevisiae deletion strains, locus YCL011C, strain gbp2, hits give low values 0.996 | S. cerevisiae deletion strains, locus YCL016C, strain dcc1, hits give low values 0.994 | S. cerevisiae deletion strains, locus YCL029C, strain bik1, hits give low values 0.992 | S. cerevisiae deletion strains, locus YCL061C, strain MRC1, hits give low values 0.999 | S. cerevisiae deletion strains, locus YCL069W, strain vba3, hits give low values 0.993 | S. cerevisiae deletion strains, locus YCR088W, strain abp1, hits give low values 1.01 | S. cerevisiae deletion strains, locus YDL005C, strain med2, hits give low values 0.993 | S. cerevisiae deletion strains, locus YDL035C, strain GPR1, hits give low values 1.01 | S. cerevisiae deletion strains, locus YDL040C, strain nat1, hits give low values 0.987 | S. cerevisiae deletion strains, locus YDL074C, strain BRE1, hits give low values 1.04 | S. cerevisiae deletion strains, locus YDL101C, strain DUN1, hits give low values 1.01 | S. cerevisiae deletion strains, locus YDL134C, strain PPH21, hits give low values 1 | S. cerevisiae deletion strains, locus YDL185W, strain tfp1, hits give low values 1.01 | S. cerevisiae deletion strains, locus YDL192W, strain arf1, hits give low values 0.985 | S. cerevisiae deletion strains, locus YDR001C, strain nth1, hits give low values 1 | S. cerevisiae deletion strains, locus YDR069C, strain doa4, hits give low values 1 | S. cerevisiae deletion strains, locus YDR101C, strain arx1, hits give low values 0.995 | S. cerevisiae deletion strains, locus YDR137W, strain rgp1, hits give low values 0.976 | S. cerevisiae deletion strains, locus YDR159W, strain sac3, hits give low values 1.01 | S. cerevisiae deletion strains, locus YDR162C, strain NBP2, hits give low values 1.03 | S. cerevisiae deletion strains, locus YDR195W, strain ref2 0.966 | S. cerevisiae deletion strains, locus YDR297W, strain sur2, hits give low values 1 | S. cerevisiae deletion strains, locus YDR318W, strain mcm21, hits give low values 0.994 | S. cerevisiae deletion strains, locus YDR334W, strain swr1, hits give low values 0.998 | S. cerevisiae deletion strains, locus YDR335W, strain msn5, hits give low values 0.987 | S. cerevisiae deletion strains, locus YDR388W, hits give low values 0.994 | S. cerevisiae deletion strains, locus YDR392W, strain spt3, hits give low values 0.972 | S. cerevisiae deletion strains, locus YDR502C, strain sam2, hits give low values 0.997 | S. cerevisiae deletion strains, locus YEL003W, strain gim4, hits give low values 1.01 | S. cerevisiae deletion strains, locus YEL037C, strain rad23, hits give low values 0.992 | S. cerevisiae deletion strains, locus YEL061C, strain CIN8 (second series), hits give low values 0.995 | S. cerevisiae deletion strains, locus YEL061C, strain CIN8, hits give low values 1 | S. cerevisiae deletion strains, locus YER015W, strain faa2, hits give low values 1.01 | S. cerevisiae deletion strains, locus YER016W, strain bim1, hits give low values 0.993 | S. cerevisiae deletion strains, locus YER110C, hits give low values 1 | S. cerevisiae deletion strains, locus YER111C, strain swi4, hits give low values 0.99 | S. cerevisiae deletion strains, locus YER155C, strain BEM2 (second series), hits give low values 0.992 | S. cerevisiae deletion strains, locus YER155C, strain BEM2, hits give low values 1.01 | S. cerevisiae deletion strains, locus YER167W, strain BCK2, hits give low values 0.997 | S. cerevisiae deletion strains, locus YFR010W, strain ubp6, hits give low values 1.01 | S. cerevisiae deletion strains, locus YGL078C, strain dbp3, hits give low values 1.01 | S. cerevisiae deletion strains, locus YGL086W, strain mad1, hits give low values 1.01 | S. cerevisiae deletion strains, locus YGL167C, strain pmr1, hits give low values 1 | S. cerevisiae deletion strains, locus YGL173C, strain kem1, hits give low values 1.02 | S. cerevisiae deletion strains, locus YGL227W, strain vid30, hits give low values 1 | S. cerevisiae deletion strains, locus YGL240W, strain doc1, hits give low values 1.01 | S. cerevisiae deletion strains, locus YGL248W, strain PDE1, hits give low values 0.996 | S. cerevisiae deletion strains, locus YGL253W, strain hxk2, hits give low values 1 | S. cerevisiae deletion strains, locus YGR078C, strain PAC10, hits give low values 1.01 | S. cerevisiae deletion strains, locus YGR135W, strain pre9, hits give low values 1.01 | S. cerevisiae deletion strains, locus YGR252W, strain gcn5, hits give low values 1.01 | S. cerevisiae deletion strains, locus YHR013C, strain ard1, hits give low values 0.989 | S. cerevisiae deletion strains, locus YHR027C, strain rpn1, hits give low values 1.02 | S. cerevisiae deletion strains, locus YHR030C, strain SLT2, hits give low values 1.02 | S. cerevisiae deletion strains, locus YHR079C, strain IRE1 (second series), hits give low values 1 | S. cerevisiae deletion strains, locus YHR094C, strain hxt1, hits give low values 0.993 | S. cerevisiae deletion strains, locus YHR129C, strain ARP1, hits give low values 1 | S. cerevisiae deletion strains, locus YHR142W, strain chs7, hits give low values 0.997 | S. cerevisiae deletion strains, locus YHR200W, strain rpn10, hits give low values 0.983 | S. cerevisiae deletion strains, locus YIL066C, strain RNR3, hits give low values 1.01 | S. cerevisiae deletion strains, locus YIL073C, strain SPO22, hits give low values 1.03 | S. cerevisiae deletion strains, locus YIL125W, strain kgd1, hits give low values 1 | S. cerevisiae deletion strains, locus YIR030C, strain dcg1, hits give low values 0.995 | S. cerevisiae deletion strains, locus YJL092W, strain hpr5, hits give low values 1 | S. cerevisiae deletion strains, locus YJL095W, strain BCK1 (second series), hits give low values 0.997 | S. cerevisiae deletion strains, locus YJL095W, strain BCK1, hits give low values 1.03 | S. cerevisiae deletion strains, locus YJL115W, strain asf1, hits give low values 1.01 | S. cerevisiae deletion strains, locus YJL129C, strain trk1, hits give low values 1.01 | S. cerevisiae deletion strains, locus YJL134W, strain LCB3, hits give low values 1.01 | S. cerevisiae deletion strains, locus YJL154C, strain vps35, hits give low values 0.997 | S. cerevisiae deletion strains, locus YJL164C, strain tpk1, hits give low values 0.981 | S. cerevisiae deletion strains, locus YJL166W, strain qcr8, hits give low values 0.995 | S. cerevisiae deletion strains, locus YJL168C, strain set2, hits give low values 0.994 | S. cerevisiae deletion strains, locus YJL187C, strain SWE1 (second series), hits give low values 1.01 | S. cerevisiae deletion strains, locus YJL187C, strain SWE1, hits give low values 1 | S. cerevisiae deletion strains, locus YJR043C, strain POL32, hits give low values 1.03 | S. cerevisiae deletion strains, locus YJR075W, strain HOC1, hits give low values 1.01 | S. cerevisiae deletion strains, locus YKL068W, hits give low values 1 | S. cerevisiae deletion strains, locus YKL085W, strain MDH1 (second series), hits give low values 1.02 | S. cerevisiae deletion strains, locus YKL085W, strain MDH1, hits give low values 1.02 | S. cerevisiae deletion strains, locus YKL160W, strain elf1, hits give low values 0.978 | S. cerevisiae deletion strains, locus YKL190W, strain CNB1, hits give low values 1.02 | S. cerevisiae deletion strains, locus YKR001C, strain vps1, hits give low values 1.01 | S. cerevisiae deletion strains, locus YKR026C, strain gcn3, hits give low values 0.999 | S. cerevisiae deletion strains, locus YKR091W, strain srl3, hits give low values 0.997 | S. cerevisiae deletion strains, locus YLL001W, strain dnm1, hits give low values 0.977 | S. cerevisiae deletion strains, locus YLL026W, hits give low values 1 | S. cerevisiae deletion strains, locus YLL041C, strain sdh2, hits give low values 0.999 | S. cerevisiae deletion strains, locus YLR027C, strain aat2, hits give low values 0.991 | S. cerevisiae deletion strains, locus YLR039C, strain RIC1, hits give low values 1.03 | S. cerevisiae deletion strains, locus YLR058C, strain SHM2, hits give low values 1.01 | S. cerevisiae deletion strains, locus YLR102C, strain apc9, hits give low values 1.01 | S. cerevisiae deletion strains, locus YLR221C, strain rsa3, hits give low values 1.01 | S. cerevisiae deletion strains, locus YLR258W, strain gsy2, hits give low values 1.01 | S. cerevisiae deletion strains, locus YLR262C, strain YPT6 (second series), hits give low values 0.979 | S. cerevisiae deletion strains, locus YLR262C, strain YPT6, hits give low values 1.04 | S. cerevisiae deletion strains, locus YLR268W, strain sec22, hits give low values 1.01 | S. cerevisiae deletion strains, locus YLR320W, strain mms22, hits give low values 1 | S. cerevisiae deletion strains, locus YLR330W, strain CHS5, hits give low values 1 | S. cerevisiae deletion strains, locus YLR342W, strain FKS1 (second series), hits give low values 1.01 | S. cerevisiae deletion strains, locus YLR342W, strain FKS1, hits give low values 1 | S. cerevisiae deletion strains, locus YLR357W, strain rsc2, hits give low values 0.977 | S. cerevisiae deletion strains, locus YLR370C, strain arc18, hits give low values 0.999 | S. cerevisiae deletion strains, locus YLR371W, strain rom2, hits give low values 1 | S. cerevisiae deletion strains, locus YLR384C, strain iki3, hits give low values 1 | S. cerevisiae deletion strains, locus YLR418C, strain cdc73, hits give low values 1.01 | S. cerevisiae deletion strains, locus YML016C, strain PPZ1, hits give low values 1 | S. cerevisiae deletion strains, locus YML032C, strain rad52, hits give low values 0.991 | S. cerevisiae deletion strains, locus YML120C, strain ndi1, hits give low values 1 | S. cerevisiae deletion strains, locus YML124C, strain tub3, hits give low values 0.996 | S. cerevisiae deletion strains, locus YMR058W, strain fet3, hits give low values 1.01 | S. cerevisiae deletion strains, locus YMR078C, strain ctf18, hits give low values 0.996 | S. cerevisiae deletion strains, locus YMR125W, strain sto1, hits give low values 0.998 | S. cerevisiae deletion strains, locus YMR129W, hits give low values 1 | S. cerevisiae deletion strains, locus YMR205C, strain PFK2, hits give low values 0.998 | S. cerevisiae deletion strains, locus YMR223W, strain ubp8, hits give low values 0.991 | S. cerevisiae deletion strains, locus YMR231W, strain pep5, hits give low values 0.967 | S. cerevisiae deletion strains, locus YMR307W, strain GAS1, hits give low values 1.05 | S. cerevisiae deletion strains, locus YNL067W, strain RPL9B, hits give low values 1.02 | S. cerevisiae deletion strains, locus YNL071W, strain lat1, hits give low values 1 | S. cerevisiae deletion strains, locus YNL153C, strain GIM3, hits give low values 0.998 | S. cerevisiae deletion strains, locus YNL209W, strain ssb2, hits give low values 0.998 | S. cerevisiae deletion strains, locus YNL233W, strain BNI4, hits give low values 1.01 | S. cerevisiae deletion strains, locus YNL248C, strain rpa49, hits give low values 1.01 | S. cerevisiae deletion strains, locus YNL250W, strain rad50, hits give low values 0.994 | S. cerevisiae deletion strains, locus YNL271C, strain bni1, hits give low values 1 | S. cerevisiae deletion strains, locus YNL298W, strain CLA4, hits give low values 0.999 | S. cerevisiae deletion strains, locus YNL307C, strain MCK1, hits give low values 1 | S. cerevisiae deletion strains, locus YNL322C, strain KRE1 (second series), hits give low values 1.01 | S. cerevisiae deletion strains, locus YNL322C, strain KRE1, hits give low values 1.01 | S. cerevisiae deletion strains, locus YNR049C, strain mso1, hits give low values 1.02 | S. cerevisiae deletion strains, locus YNR052C, strain pop2, hits give low values 0.996 | S. cerevisiae deletion strains, locus YOL012C, strain htz1 0.704 | S. cerevisiae deletion strains, locus YOL147C, strain pex11, hits give low values 1.01 | S. cerevisiae deletion strains, locus YOR001W, strain rrp6, hits give low values 1.02 | S. cerevisiae deletion strains, locus YOR061W, strain CKA2, hits give low values 1.01 | S. cerevisiae deletion strains, locus YOR069W, strain VPS5, hits give low values 1.01 | S. cerevisiae deletion strains, locus YOR070C, strain gyp1, hits give low values 1 | S. cerevisiae deletion strains, locus YOR080W, strain dia2, hits give low values 1.01 | S. cerevisiae deletion strains, locus YOR083W, strain WHI5, hits give low values 0.975 | S. cerevisiae deletion strains, locus YOR106W, strain vam3, hits give low values 1 | S. cerevisiae deletion strains, locus YOR136W, strain idh2, hits give low values 0.998 | S. cerevisiae deletion strains, locus YOR144C, strain elg1, hits give low values 0.996 | S. cerevisiae deletion strains, locus YOR184W, strain ser1, hits give low values 1.02 | S. cerevisiae deletion strains, locus YOR265W, strain rbl2, hits give low values 0.994 | S. cerevisiae deletion strains, locus YOR270C, strain vph1, hits give low values 1 | S. cerevisiae deletion strains, locus YOR290C, strain snf2, hits give low values 0.961 | S. cerevisiae deletion strains, locus YOR316C, strain cot1, hits give low values 0.992 | S. cerevisiae deletion strains, locus YPL051W, strain arl3, hits give low values 0.97 | S. cerevisiae deletion strains, locus YPL078C, strain atp4, hits give low values 0.97 | S. cerevisiae deletion strains, locus YPL106C, strain sse1, hits give low values 0.994 | S. cerevisiae deletion strains, locus YPL240C, strain hsp82, hits give low values 0.999 | S. cerevisiae deletion strains, locus YPL241C, strain CIN2, hits give low values 1.01 | S. cerevisiae deletion strains, locus YPR119W, strain clb2, hits give low values 0.995 | S. cerevisiae deletion strains, locus YPR141C, strain kar3, hits give low values 0.997 | S. cerevisiae deletion strains, locus YPR163C, strain tif3, hits give low values 0.988 | S. cerevisiae deletion strains, locus YPR167C, strain met16, hits give low values 0.997 | S. cerevisiae deletion strains, strain wtn01, hits give low values 1.02 | S. cerevisiae strains, strain wild type, hits give low values 1.01
